Measured values from PubChem BioAssay AID1159580 (chemical genetic matrix, 2015).
Screen size: about 5,500 compounds; about 2,000 (36%) were called active. Another 18% or so got no clear call; they are omitted. No stated cut-off is given here; in the data, active means normalized growth mostly below about 0.91 (no sharp cut-off); inconclusive means no clear call, values can overlap the other calls; inactive means mostly above about 0.92. The list shows a part of the results.

Assay: chemical genetic growth profiling, strain panel (AID 1159580);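 further: tested at 20 µM; growth read once vehicle control cultures reached saturation at 30 °C; 1 = growth at the plate median or of vehicle wells; lower values mean less growth of the strain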
Settings: S. cerevisiae deletion strains, growth OD

Measured: normalized growth

COc1ccc(/C=C/C(=O)c2ccc(O)cc2O)cc1
active: locus YAL021C, strain ccr4, hits give low values 0.643 | locus YAL026C, strain drs2, hits give low values 0.39 | locus YAL030W, strain snc1, hits give low values 0.477 | locus YBL061C, strain skt5, hits give low values 0.371 | locus YBR009C, strain hhf1, hits give low values 0.329 | locus YBR023C, strain chs3, hits give low values 0.296 | locus YBR171W, strain sec66, hits give low values 0.736 | locus YBR231C, strain swc5, hits give low values 0.35 | locus YBR279W, strain paf1, hits give low values 0.486 | locus YCL011C, strain gbp2, hits give low values 0.414 | locus YCL016C, strain dcc1, hits give low values 0.398 | locus YCL061C, strain MRC1, hits give low values 0.494 | locus YCL069W, strain vba3, hits give low values 0.436 | locus YCR088W, strain abp1, hits give low values 0.637 | locus YDL005C, strain med2, hits give low values 0.412 | locus YDL040C, strain nat1, hits give low values 0.68 | locus YDR001C, strain nth1, hits give low values 0.546 | locus YDR069C, strain doa4, hits give low values 0.815 | locus YDR137W, strain rgp1, hits give low values 0.218 | locus YDR159W, strain sac3, hits give low values 0.355 | locus YDR195W, strain ref2 0.69 | locus YDR297W, strain sur2, hits give low values 0.643 | locus YDR334W, strain swr1, hits give low values 0.383 | locus YDR335W, strain msn5, hits give low values 0.477 | locus YDR392W, strain spt3, hits give low values 0.107 | locus YEL003W, strain gim4, hits give low values 0.333 | locus YEL037C, strain rad23, hits give low values 0.678 | locus YEL061C, strain CIN8 (second series), hits give low values 0.222 | locus YER015W, strain faa2, hits give low values 0.496 | locus YER016W, strain bim1, hits give low values 0.488 | locus YER111C, strain swi4, hits give low values 0.193 | locus YER155C, strain BEM2 (second series), hits give low values 0.125 | locus YFR010W, strain ubp6, hits give low values 0.661 | locus YGL167C, strain pmr1, hits give low values 0.782 | locus YGL173C, strain kem1, hits give low values 0.326 | locus YGL227W, strain vid30, hits give low values 0.246 | locus YGL240W, strain doc1, hits give low values 0.349 | locus YGL253W, strain hxk2, hits give low values 0.23 | locus YHR013C, strain ard1, hits give low values 0.352 | locus YHR027C, strain rpn1, hits give low values 0.59 | locus YHR030C, strain SLT2, hits give low values 0.458 | locus YHR079C, strain IRE1, hits give low values 0.48 | locus YHR142W, strain chs7, hits give low values 0.175 | locus YJL092W, strain hpr5, hits give low values 0.523 | locus YJL095W, strain BCK1 (second series), hits give low values 0.187 | locus YJL095W, strain BCK1, hits give low values 0.423 | locus YJL115W, strain asf1, hits give low values 0.56 | locus YJL129C, strain trk1, hits give low values 0.386 | locus YJL154C, strain vps35, hits give low values 0.697 | locus YJL164C, strain tpk1, hits give low values 0.324 | locus YJL166W, strain qcr8, hits give low values 0.266 | locus YJL187C, strain SWE1, hits give low values 0.492 | locus YJR066W, strain TOR1, hits give low values 0.439 | locus YKL160W, strain elf1, hits give low values 0.299 | locus YKR026C, strain gcn3, hits give low values 0.784 | locus YKR091W, strain srl3, hits give low values 0.699 | locus YLL001W, strain dnm1, hits give low values 0.528 | locus YLL026W, hits give low values 0.267 | locus YLL041C, strain sdh2, hits give low values 0.615 | locus YLR027C, strain aat2, hits give low values 0.369 | locus YLR113W, strain HOG1, hits give low values 0.361 | locus YLR221C, strain rsa3, hits give low values 0.28 | locus YLR258W, strain gsy2, hits give low values 0.476 | locus YLR262C, strain YPT6 (second series), hits give low values 0.221 | locus YLR320W, strain mms22, hits give low values 0.14 | locus YLR342W, strain FKS1, hits give low values 0.313 | locus YLR357W, strain rsc2, hits give low values 0.633 | locus YLR370C, strain arc18, hits give low values 0.619 | locus YLR384C, strain iki3, hits give low values 0.671 | locus YML120C, strain ndi1, hits give low values 0.336 | locus YMR058W, strain fet3, hits give low values 0.34 | locus YMR125W, strain sto1, hits give low values 0.205 | locus YMR129W, hits give low values 0.707 | locus YMR205C, strain PFK2, hits give low values 0.26 | locus YMR231W, strain pep5, hits give low values 0.462 | locus YNL071W, strain lat1, hits give low values 0.0785 | locus YNL183C, strain NPR1, hits give low values 0.516 | locus YNL209W, strain ssb2, hits give low values 0.661 | locus YNL248C, strain rpa49, hits give low values 0.402 | locus YNL322C, strain KRE1 (second series), hits give low values 0.618 | locus YNR049C, strain mso1, hits give low values 0.631 | locus YOR001W, strain rrp6, hits give low values 0.444 | locus YOR070C, strain gyp1, hits give low values 0.336 | locus YOR080W, strain dia2, hits give low values 0.631 | locus YOR083W, strain WHI5, hits give low values 0.479 | locus YOR106W, strain vam3, hits give low values 0.38 | locus YOR231W, strain MKK1, hits give low values 0.495 | locus YOR265W, strain rbl2, hits give low values 0.535 | locus YOR270C, strain vph1, hits give low values 0.161 | locus YOR290C, strain snf2, hits give low values 0.28 | locus YPL051W, strain arl3, hits give low values 0.273 | locus YPL078C, strain atp4, hits give low values 0.32 | locus YPL106C, strain sse1, hits give low values 0.458 | locus YPL240C, strain hsp82, hits give low values 0.44 | locus YPL256C, strain CLN2, hits give low values 0.5
